In PubChem BioAssay (EPA / NIEHS):
Results filed as inconclusive are left out. Activity calls are given as the source filed them. The calls were made as follows: active = hit-call score of the fitted dose curve at least 0.9, where 1 is the maximum; inconclusive = response in the unintended direction; inactive = score below 0.9.

Assays:
[1] = TOX21_p53_BLA_p2_viability: Viability Assessment in the Tox21 HCT-116 p53 Agonism Beta-lactamase Assay, Phase 2 (AID 2283591);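 also: compound exposure lasted 16 h at 37 °C; actives lower the ATP signal meaning cytotoxicity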
In short: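 Cytotoxicity readout: CellTiter-Glo ATP luminescence, 30 min at room temperature, after the beta-lactamase read. Cells were HCT116 exposed 16 h at 37C to compounds pin-transferred at 217-fold dilution from DMSO stocks.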

[2] = molecular target: Cellular tumor antigen p53 (Homo sapiens) (UniProt P04637); experiment: TOX21_p53_BLA_p2_ratio: Tox21 HCT-116 p53 Agonism Beta-lactamase Assay, Ratio, Phase 2 (AID 2283592)
Chain of Cellular tumor antigen p53 (Homo sapiens) (P04637 whole entry, looked up): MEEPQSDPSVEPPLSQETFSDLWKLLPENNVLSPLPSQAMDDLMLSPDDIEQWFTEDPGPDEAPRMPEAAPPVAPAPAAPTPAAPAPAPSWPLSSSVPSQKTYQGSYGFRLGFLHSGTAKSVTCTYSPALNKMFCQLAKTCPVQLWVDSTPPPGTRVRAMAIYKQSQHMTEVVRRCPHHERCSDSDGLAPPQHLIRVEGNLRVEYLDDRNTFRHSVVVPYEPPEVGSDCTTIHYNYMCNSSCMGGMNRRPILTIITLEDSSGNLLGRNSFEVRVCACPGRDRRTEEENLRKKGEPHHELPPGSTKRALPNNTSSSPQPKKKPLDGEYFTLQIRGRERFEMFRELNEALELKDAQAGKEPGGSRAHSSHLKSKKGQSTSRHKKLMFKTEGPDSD
In short: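 Gain-of-signal p53 agonism was scored from the beta-lactamase FRET ratio (460/530 nm, 405 nm excitation) in HCT116 cells treated 16 h at 37C, 5% CO2, with DMSO serving as negative control and baseline.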

[3] = molecular target: Cellular tumor antigen p53 (Homo sapiens) (UniProt P04637); experiment: TOX21_p53_BLA_p3_ratio: Tox21 HCT-116 p53 Agonism Beta-lactamase Assay, Ratio, Phase 3 (AID 2283596)
In short: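 HCT116 p53-bla cells (4000/well) given compound in DMSO (217-fold dilution) after 5 h, incubated 16 h at 37C. CCF4-AM substrate 2 h at room temperature; 460/530 nm emission ratio, gain fitted against DMSO.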

[4] = TOX21_p53_BLA_p4_viability: Viability Assessment in the Tox21 HCT-116 p53 Agonism Beta-lactamase Assay, Phase 4 (AID 2283597);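 also: hits lower the luminescence signal meaning cytotoxicity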
In short: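 Following a 16 h exposure at 37C, the treated HCT116 wells were first read for the FRET ratio. They were then lysed with CellTiter-Glo, and ATP luminescence was recorded after 30 min at room temperature.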

[5] = molecular target: Cellular tumor antigen p53 (Homo sapiens) (UniProt P04637); experiment: TOX21_p53_BLA_p5_ratio: Tox21 HCT-116 p53 Agonism Beta-lactamase Assay, Ratio, Phase 5 (AID 2283599)
In short: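 Beta-lactamase reporter ratio (blue 460 nm over green 530 nm, 405 nm excitation) after 2 h CCF4-AM loading, in HCT-116 cells exposed 16 h at 37 C to compounds pinned at 217-fold dilution. Increases relative to DMSO baseline scored.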

[6] = TOX21_p53_BLA_p5_viability: Viability Assessment in the Tox21 HCT-116 p53 Agonism Beta-lactamase Assay, Phase 5 (AID 2283600)
In short: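 After the 460/530 nm beta-lactamase measurement, the wells received an ATP-detection luciferase reagent; signal was read 30 min later at RT. Compound treatment lasted 16 h on cells pre-incubated 5 h post-seeding.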

[7] = molecular target: Cellular tumor antigen p53 (Homo sapiens) (UniProt P04637); experiment: TOX21_p53_BLA_p4_ratio: Tox21 HCT-116 p53 Agonism Beta-lactamase Assay, Ratio, Phase 4 (AID 2283601)
In short: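 Signal is the blue/green (460nm/530nm) ratio of cleaved versus uncleaved CCF4-AM substrate, read after 2 h substrate loading. Cells were HCT116 carrying the p53-responsive beta-lactamase reporter, dosed 16 h at 37C, 5% CO2; CellTiter-Glo measured in parallel.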

SMILES | outcome [1] | outcome [2] | outcome [3] | outcome [4] | outcome [5] | outcome [6] | outcome [7] | AC50 [1] | AC50 [2] | AC50 [4] | AC50 [5] | AC50 [3] | AC50 [6] | AC50 [7]
CCCCN=C(N)N=C(N)N | inactive | inactive | inactive | inactive | inactive | inactive | inactive |  |  |  |  |  |  | 
CCCCC1C(=O)N(c2ccccc2)N(c2ccc(O)cc2)C1=O (configuration not stated) |  |  | inactive |  |  | inactive | inactive | 19 µM (active) | 15.8 µM (active) | 17 µM (active) | 15.4 µM (active) |  |  | 
Cc1cc(CC(=O)O)n(C)c1C(=O)c1ccc(Cl)cc1 | inactive | inactive | inactive | inactive | inactive | inactive | inactive |  |  |  |  |  |  | 
N[C@@H](CSSC[C@H](N)C(=O)O)C(=O)O | inactive | inactive | inactive | inactive | inactive | inactive | inactive |  |  |  |  |  |  | 
N#CCC(=O)NN | inactive | inactive | inactive | inactive | inactive | inactive | inactive |  |  |  |  |  |  | 
CCN(CC)C(C)=O | inactive | inactive | inactive | inactive | inactive | inactive | inactive |  |  |  |  |  |  | 
COc1cc(NS(C)(=O)=O)ccc1Nc1c2ccccc2nc2ccccc12 |  |  |  |  |  |  |  | 12.8 µM (active) | 7.65 µM (active) | 25.6 µM (active) | 22.1 µM (active) | 8.11 µM (active) | 33.6 µM (active) | 1.36 µM (active)
Cc1cc(C)cc(N)c1 | inactive | inactive | inactive | inactive | inactive | inactive | inactive |  |  |  |  |  |  | 
NS(=O)(=O)c1cc2c(cc1Cl)NC=NS2(=O)=O | inactive | inactive | inactive | inactive | inactive | inactive | inactive |  |  |  |  |  |  | 
C=C1CC[C@H](O)C/C1=C/C=C1\CCC[C@]2(C)[C@@H]([C@H](C)CC[C@@H](O)C(C)(C)O)CC[C@@H]12 |  |  |  |  |  |  |  | 20.1 µM (active) | 24.5 µM (active) | 17.9 µM (active) | 22.5 µM (active) | 26.9 µM (active) | 17.2 µM (active) | 21.1 µM (active)
CC(C)Nc1ccccc1 | inactive | inactive | inactive | inactive | inactive | inactive | inactive |  |  |  |  |  |  | 
O=C(Cn1ccnc1[N+](=O)[O-])NCCO | inactive | inactive | inactive | inactive | inactive | inactive | inactive |  |  |  |  |  |  | 
Nc1ccc(N)c2ccccc12 |  |  | inactive |  |  |  |  | 46 µM (active) | 16.5 µM (active) | 46 µM (active) | 86 µM (active) |  | 46 µM (active) | 13.5 µM (active)
CCN(CC)CCOCCOC(=O)C(CC)(CC)c1ccccc1 | inactive | inactive | inactive | inactive | inactive | inactive | inactive |  |  |  |  |  |  | 
O=S(c1cc(Cl)cc(Cl)c1O)c1cc(Cl)cc(Cl)c1O | inactive |  |  | inactive | inactive | inactive |  |  | 16.2 µM (active) |  |  | 6.85 µM (active) |  | 15.1 µM (active)
O=C(OCC(COC(=O)c1ccccc1)(COC(=O)c1ccccc1)COC(=O)c1ccccc1)c1ccccc1 | inactive | inactive |  | inactive | inactive | inactive | inactive |  |  |  |  | 54.3 µM (active) |  | 
